Several values for one entry are separate records, joined by “and”; a condition that tells them apart may be missing. Identical values can stand only once. Inconclusive results are not listed. Activity calls are given as the source filed them. Calls come from the whole dose curve; as a rule, active = well fitted cell-killing curve with a large enough effect; inconclusive = small, poorly fitted or top-dose-only effect; inactive = no such curve, though single readings can be large or run the other way.
Potency is the fitted concentration of half-maximal effect.

This assay can be described thus: qHTS of pediatric cancer cell lines to identify multiple opportunities for drug repurposing: Confirmatory screen for BT-37 cells (AID 1347117). Note: nearly all actives have a fitted effect of over 55% in size. The following applies: BT-37 pediatric cancer cells, viability; series mostly up to 45.9 µM. The source says:
Drug repurposing or repositioning has been offered as a strategy for drug development in oncology programs. This approach has special potential for childhood cancers and other rare or orphan diseases, where the expected return on new drug development has been a disincentive to pharmaceuticals.
In this project we exploit the poly-pharmacology of drugs to discover new indications via phenotypic screening of a panel of 19 well-characterized cell lines derived from solid tumors seen in children and adolescents. The goal is to identify approved drugs with previously unrecognized anticancer properties that has the potential to reveal new mechanisms and biological processes involved in carcinogenesis or drug resistance. We employed a titration-based paradigm (quantitative high-throughput screening or qHTS), where all compounds were tested at multiple concentrations for their effect on cell viability. Concentration-response curves (CRCs) were derived directly from the primary screen, and both potency and efficacy values were used to identify compounds with robust bioactivity profiles. We screened the NIH Chemical Genomics Center (NCGC) Pharmaceutical Collection (NPC) and Mechanism Interrogation Plate (MIPE) small molecule collections of approved and investigational compounds against these cell lines; and measured metabolically active cells after 48 hours of compound treatment as a proxy for cell viability.
Assay Submitter: Nathalia J. Martinez, National Center for Advancing Translational Sciences, National Institutes of Health, Rockville, MD, USA; email: natalia.martinez@nih.gov
[1] Shen, M et al. Quantitative high-throughput phenotypic screening of pediatric cancer cell lines identifies multiple opportunities for drug repurposing. Oncotarget 2017 Dec 19;9(4):4758-4772. PMID 29435139.
The cells were obtained from University of North Carolina (UNC), Pediatric Preclinical Testing Program (PPT), and Coriell Institute (CI).
qHTS cell viability assay:
Cells were assayed in growth media at a density of 500-1,000 cells/well. Five microliters of cells were dispensed into 1,536-well, white, solid-bottom, TC-treated plates (Greiner Bio One) using a multidrop dispenser and incubated at 37 degrees C, 5% CO2, under a humidified atmosphere for 5 hours. Twenty-three nanoliters of compounds and controls (neutral control DMSO or positive control bortezomib at final concentration of 2.3 µM) were subsequently transferred by Kalypsys pintool. For primary screens, the MIPE collection was tested at 11-point dilutions (final concentrations range from 0.78 nM to 46 µM) and the NPC collection at 8-point dilutions (final concentrations range from 0.59 nM to 46 µM). Compounds tested in follow-up screens were assayed at 11-point dilutions. Cells were incubated for 48 hours, followed by addition of 3 µL of CellTiter-Glo (Promega). After a 15 min incubation at room temperature, samples were analyzed for luminescence intensity using a ViewLux High-throughput CCD imager equipped with clear filters.
Consider `Oc1ccc(-c2nc(-c3ccc(F)cc3)c(-c3ccncc3)[nH]2)cc1`, for which the Potency is 737 nM (active). The value for `c1cnc2cc3c(cc2n1)C1CNCC3C1` was “inactive”; that for `CCN(CC)CCOc1ccc(Nc2ncc3cc(-c4c(Cl)cccc4Cl)c(=O)n(C)c3n2)cc1` was 4650 nM (active). The value for `CCOc1cc(CC(=O)N[C@@H](CC(C)C)c2ccccc2N2CCCCC2)ccc1C(=O)O` was “inactive”. As for `CC(S)C(=O)NCC(=O)O` (stereo not drawn), the entry is “inactive”; as for `CC(C)C[C@H](NC(=O)[C@H](Cc1ccccc1)NC(=O)c1cnccn1)B(O)O`, 46.5 nM (active); as for `CCCCc1ccc2nc(NC(=O)OC)[nH]c2c1`, 414 nM (active). `CCCOc1ccc2nc(NC(=O)OC)[nH]c2c1`: the Potency is 1310 nM (active).

For the compound `C=C(c1ccc(C(=O)O)cc1)c1cc2c(cc1C)C(C)(C)CCC2(C)C`, the Potency entry was “inactive”. As for `O=C(CCc1ccc(O)cc1)c1c(O)cc(O)cc1O`, the entry is “inactive”. The value for `Clc1ccc(C(Cn2ccnc2)OCc2ccsc2Cl)c(Cl)c1` (stereo not drawn) was 7370 nM (active); that for `CN(C)c1ccc2nc3ccc(=[N+](C)C)cc-3sc2c1` was 928 nM (active). As for `CCc1nc(N)nc(N)c1-c1ccc(Cl)cc1`, the figure is 5220 nM (active). Take `Cc1ccc(Nc2nccc(N(C)c3ccc4c(C)n(C)nc4c3)n2)cc1S(N)(=O)=O`: the Potency entry was “inactive”. As for `CN(C)c1ccc(O)c2c1C[C@H]1C[C@H]3[C@H](N(C)C)C(=O)C(C(N)=O)=C(O)[C@@]3(O)C(=O)C1=C2O`, the entry is “inactive”; as for `O=C1c2c(O)cc(O)cc2OC(c2ccc(O)c(O)c2)C1O` (stereo not drawn), “inactive”.

Take `CCN(CCO)CCCC(C)Nc1ccnc2cc(Cl)ccc12` (stereo not drawn): the Potency result was “inactive”. The value for `CCN(CC)C(=S)SSC(=S)N(CC)CC` was 414 nM (active); that for `CC1(C)C(=O)N(CCN2CCC(C(=O)c3ccc(F)cc3)CC2)c2ccccc21` was “inactive”.

With `Clc1ccc(C(Cn2ccnc2)OCc2ccc(Sc3ccccc3)cc2)c(Cl)c1` (stereo not drawn), the Potency is 26100 nM (active). The value for `Nc1nc(Cl)nc2c1ncn2[C@H]1C[C@H](O)[C@@H](CO)O1` was 208 nM (active); that for `CC[C@]1(O)C[C@H]2CN(CCc3c([nH]c4ccccc34)[C@@](C(=O)OC)(c3cc4c(cc3OC)N(C=O)[C@H]3[C@@](O)(C(=O)OC)[C@H](OC(C)=O)[C@]5(CC)C=CCN6CC[C@]43[C@@H]65)C2)C1` was 14.7 nM (active) and 131 nM (active); that for `Cc1cc(C2CCCCC2)n(O)c(=O)c1` was 2330 nM (active).

(Values after PubChem BioAssay (NCATS).)
